From PubChem
Only some compounds are listed: those with a hit (about 2.2% of all), similar ones and a draw of the others.
LDHA block: qHTS assay for inhibitors of human lactate dehydrogenase; L-lactate dehydrogenase A chain (Homo sapiens), P00338; purified LDHA, NADH/diaphorase-resazurin fluorescence; stronger effect = lower value; activity change, % (values are at about 110 or 230 µM); actives 0.15% (n = 480,000); in the data active means activity change below about -30%; inconclusive means mostly about -25% to -30%
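Human LDH5 at 2 nM final in Tris HCl pH 7.4 with 0.06 mM NADH and 0.2 mM pyruvate, reacted 5 minutes at room temperature. Remaining NADH coupled via diaphorase/resazurin; resorufin fluorescence read at 0 and 20 minutes, normalized to enzyme-free and DMSO wells.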
IDH1 R132H inh: qHTS for Inhibitors of mutant isocitrate dehydrogenase 1 (IDH1): qHTS; AID 602179, 2012; Isocitrate dehydrogenase [NADP] cytoplasmic (Homo sapiens), O75874; actives 0.093% (n = 390,000); Potency, µM (doses to about 76.6 µM), most hits filed as inhibitors; IDH1-R132H enzyme, NADPH consumption, diaphorase/resazurin fluorescence; further: nearly all actives have a fitted effect of over 65% in size
Target sequence (O75874 whole entry R132H, stated change not applied): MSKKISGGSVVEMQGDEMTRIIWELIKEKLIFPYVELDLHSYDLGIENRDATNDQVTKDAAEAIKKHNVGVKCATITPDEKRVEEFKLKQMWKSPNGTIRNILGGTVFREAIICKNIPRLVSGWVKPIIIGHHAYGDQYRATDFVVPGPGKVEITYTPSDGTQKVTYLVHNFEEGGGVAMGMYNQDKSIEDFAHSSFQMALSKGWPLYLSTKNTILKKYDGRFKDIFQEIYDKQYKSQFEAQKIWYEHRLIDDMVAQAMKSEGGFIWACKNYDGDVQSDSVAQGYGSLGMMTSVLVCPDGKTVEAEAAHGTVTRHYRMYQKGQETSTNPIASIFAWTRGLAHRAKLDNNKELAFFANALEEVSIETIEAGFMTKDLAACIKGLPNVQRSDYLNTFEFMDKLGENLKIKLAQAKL
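IDH1-R132H (0.5 ug/mL) preincubated 30 min with compound, then NADPH (0.016 mM) and alpha-KG (2 mM) added; 80 min at RT, pH 7.5. Remaining NADPH coupled via diaphorase/resazurin to fluorescence (540/590 nm); concentration-response curves normalized to no-enzyme control.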
ATXN viability: Viability Counterscreen for Primary qHTS for Inhibitors of ATXN expression; actives 0.49% (n = 400,000); S2 cells (HEK-293 line with an ATXN2-luciferase reporter) viability, CellTiter-Fluor protease fluorescence, 24 h; AID 651635, 2014; Potency, µM (titrated, usually from 56.7 µM), hits mostly cytotoxic; further: nearly all actives have a fitted effect of over 40% in size
HepG2 tox-1: qHTS for Inhibitors of TGF-b: Cytotox Counterscreen; HepG2 CAGA-GFP viability, ATP luminescence, 18 h; Potency, µM (series often up to 46.1 µM), most hits filed as cytotoxic; actives 0.76% (n = 410,000); AID 588856, 2011
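CellTiter-Glo luminescence gave cytotoxicity after 18 hours at 37 degrees C. The cells were HepG2 CAGA-GFP in 1% FBS DMEM, stimulated with 500 pg/mL TGF-beta after compound addition. %Activity was normalised to no-cell wells (complete cell-killing) and DMSO (no toxicity), and curves were fitted and classified.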
TGFb SMAD3 inh: qHTS for Inhibitors of TGF-b. HepG2 CAGA-GFP TGF-b/SMAD3 reporter, GFP fluorescence, 18 h; TGF-beta stimulated, 500 pg/mL final. AID 588855, 2011. actives 1.2% (n = 410,000). Potency, µM (series often up to 46.1 µM), most hits filed as inhibitors; further: nearly all actives have a fitted effect of over 65% in size
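Inhibition of TGF-beta-driven CAGA-GFP reporter expression in HEPG2 cells is measured by cellular GFP fluorescence after 18 h stimulation with 500 pg/mL recombinant TGF-beta in 1% FBS medium at 37 degrees C.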
ATXN2 expr inh: Primary qHTS for Inhibitors of ATXN expression | Potency, µM (titrated, usually from 57 µM), most hits filed as inhibitors | actives 0.72% (n = 360,000) | HEK-293 ATXN2-luciferase reporter, luminescence, 24 h; further: nearly all actives have a fitted effect of over 55% in size
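qHTS (up to 57 uM final) was run with 24 h compound exposure of reporter cells at 37 °C. Each well was multiplexed: SteadyGlo luminescence measured ATXN2-luciferase expression after a fluorogenic Gly-Phe-AFC viability readout (25 uM final).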
TGFb confirm: qHTS for Inhibitors of TGF-b: Confirmation of Cherry Picks; shares compounds with TGFb SMAD3 inh; HepG2 CAGA-GFP TGF-b reporter, GFP fluorescence, 18 h; cells stimulated with TGF-beta, 500 pg/mL; Potency, µM (doses to about 46.1 µM), hits mostly inhibitors; actives 63% (n = 1,600); AID 720534, 2013; further: nearly all actives have a fitted effect of over 65% in size
HepG2 tox-2: qHTS for Inhibitors of TGF-b: Cytotox Counterscreen for Cherry Picks | shares compounds with TGFb SMAD3 inh | HepG2 CAGA-GFP viability, ATP luminescence, 18 h; cells stimulated with TGF-beta, 500 pg/mL | Potency, µM (series often up to 46.1 µM), usual class: inhibitors | actives 27% (n = 1,600); further: nearly all actives have a fitted effect of over 70% in size
CCL64 TGFb inh: qHTS for Inhibitors of TGF-b: CCL64 Cells Orthogonal Assay for Cherry Picks | shares compounds with TGFb SMAD3 inh | CCL64 CAGA-GFP reporter, TGF-b stimulated, GFP fluorescence, 18 h | Potency, µM (top dose mostly 46.1 µM), hits mostly inhibitors | actives 41% (n = 1,600) | AID 720536, 2013; further: nearly all actives have a fitted effect of over 65% in size
COP TGFb inh: qHTS for Inhibitors of TGF-b: Hit Validation in HepG2 Cells using COP promoter; shares compounds with TGFb SMAD3 inh; HepG2 COP-GFP TGF-b reporter, GFP fluorescence, 18 h; cells stimulated by added recombinant TGF-beta; Potency, µM (series often up to 46.1 µM), hits mostly inhibitors; actives 3% (n = 1,600); further: nearly all actives have a fitted effect of over 70% in size
Large screens that a line does not name were inactive (follow-up assays come after a bar, where shown). Unless noted, the call rests on the fitted dose curve; in most records, active means well fitted curve in the direction sought with a large enough effect; inconclusive means small, poorly fitted or top-dose-only effect, or another doubt; inactive means no such curve, though single readings can be large; an effect the other way counts as inactive or inconclusive.

Cc1cccc(COCC(CC(C)C)N2CCN(C(=O)c3ccc(C(C)(C)C)cc3)CCC2=O)c1 (configuration not stated)	ATXN viability inconclusive, TGFb SMAD3 inh 8.91µM, ATXN2 expr inh inconclusive | TGFb confirm inconclusive | HepG2 tox-2 inconclusive | CCL64 TGFb inh inconclusive | COP TGFb inh inconclusive
COC(=O)c1ccc(CNC(=O)CSc2nnc(COc3ccccc3)n2C)o1	TGFb SMAD3 inh inconclusive | TGFb confirm inactive | HepG2 tox-2 inactive | CCL64 TGFb inh inactive | COP TGFb inh inactive
c1ccc(-c2cc3nc(NCC4CC4)nc(NCC4CCCCC4)c3s2)cc1	ATXN viability 14µM, HepG2 tox-1 18µM, TGFb SMAD3 inh 10µM, ATXN2 expr inh inconclusive (no result: IDH1 R132H inh) | TGFb confirm 23µM | HepG2 tox-2 7.3µM | CCL64 TGFb inh 5.2µM | COP TGFb inh inactive
COc1cc2c3nnc(-c4ccccc4)c-3cn(Cc3ccccc3F)c2cc1OC	none (no result: ATXN viability)
CCOC(=O)c1ccc(NC(=O)Cn2ccc([N+](=O)[O-])n2)cc1	ATXN viability inconclusive (no result: ATXN2 expr inh)
CC1=C(C#N)C(c2cccnc2)C2=C(CC(C)(C)CC2=O)N1 (configuration not stated)	none
COc1ccc(C(=O)Nc2ccc(OCC(F)(F)C(F)F)c(C(F)(F)F)c2)cc1OC	TGFb SMAD3 inh inconclusive
CCC(=O)Nc1sc2c(c1C(N)=O)CCN(C(C)=O)C2	none
CC(=O)Nc1ccc(S(=O)(=O)NCC2CCC(C(=O)NCCN(CC(C)C)CC(C)C)CC2)cc1 (configuration not stated)	none
COc1ccc(C(=O)Nc2ccccc2C(=O)NCc2cccnc2)cc1OC	ATXN viability inconclusive
Cc1ccccc1NCc1ccc(O)c2ncccc12	TGFb SMAD3 inh 10µM, ATXN2 expr inh inconclusive | TGFb confirm inconclusive | HepG2 tox-2 inconclusive | CCL64 TGFb inh 5.8µM | COP TGFb inh inactive
CCOc1ccc(C(=O)NC(=S)Nc2cccc(NC(=O)c3ccco3)c2)cc1[N+](=O)[O-]	TGFb SMAD3 inh 8.9µM | TGFb confirm 8.2µM | HepG2 tox-2 inactive | CCL64 TGFb inh inconclusive | COP TGFb inh inactive
CC1CC(=O)N(CC(=O)Nc2cccc(F)c2)c2ccccc2S1(=O)=O (configuration not stated)	none
COc1cc(Cl)ccc1OCc1cc(C(=O)N(C)Cc2cccc3cnccc23)no1	TGFb SMAD3 inh 11µM | TGFb confirm 15µM | HepG2 tox-2 inconclusive | CCL64 TGFb inh inconclusive | COP TGFb inh inactive
CCN(CC)S(=O)(=O)c1cccc(NC(=O)Nc2cccc(C(F)(F)F)c2)c1	ATXN viability inconclusive, HepG2 tox-1 11µM, TGFb SMAD3 inh 7.9µM, ATXN2 expr inh 22µM | TGFb confirm 10µM | HepG2 tox-2 inconclusive | CCL64 TGFb inh 8.2µM | COP TGFb inh inactive
CC1=C(CO)C(=O)OC([C@@H](C)C2CC[C@H]3C4C[C@H]5O[C@]56[C@@H](O)C=CC(=O)[C@]6(C)C4CC[C@]23C)C1 (some centres not stated)	ATXN viability 5.62µM, TGFb SMAD3 inh 2.82µM, ATXN2 expr inh 3.16µM | TGFb confirm 0.581µM | HepG2 tox-2 2.31µM | CCL64 TGFb inh 1.16µM | COP TGFb inh inconclusive
Cc1ccc(NC(=S)NCc2ccccc2)cc1S(=O)(=O)N1CCCCC1	ATXN viability inconclusive, TGFb SMAD3 inh 15.8µM (no result: ATXN2 expr inh) | TGFb confirm 23.1µM | HepG2 tox-2 inconclusive | CCL64 TGFb inh 25.9µM | COP TGFb inh inactive
COc1ccccc1NC(=O)CCN1CCCCC1	none (no result: ATXN viability, ATXN2 expr inh)
Cc1cccc(NC(=O)NCCN2CCCCC2)c1	none (no result: ATXN2 expr inh)
Cc1ccc(C(=O)COC(=O)COc2ccccc2[N+](=O)[O-])s1	none
C[C@@H]1CN([C@H](C)CO)C(=O)c2c(c3ccccc3n2C)-c2ccccc2CO[C@H]1CN(C)Cc1cccc(C(=O)O)c1	none
COc1cccc(CNC(=O)CCC2CCCN(C(=O)c3cccc4c(C)c(C)[nH]c34)C2)c1 (configuration not stated)	ATXN viability inconclusive
CCOc1ccc(CCN2C(=S)N([C@@H](CC(C)C)CN3CCC[C@@H]3CN3C(=S)NC[C@@H]3CC(C)C)C[C@@H]2Cc2ccc(O)cc2)cc1	ATXN viability 13µM, TGFb SMAD3 inh 6.3µM, ATXN2 expr inh inconclusive (no result: IDH1 R132H inh) | TGFb confirm inconclusive | HepG2 tox-2 inconclusive | CCL64 TGFb inh 18µM | COP TGFb inh inactive
COC(=O)c1c(NC(NC(=O)CC(C)C)C(Cl)(Cl)Cl)sc2c1CCC2 (configuration not stated)	TGFb SMAD3 inh inconclusive
COc1ccc(-c2nnc(SCC(=O)N3CCC(Cc4ccccc4)CC3)o2)cc1OC	none
CC(C)(C)NC(=O)C(c1ccnc2ccccc12)n1c(=O)c(-c2cc3ccccc3[nH]2)nc2ccccc21 (configuration not stated)	none (no result: IDH1 R132H inh, ATXN viability, HepG2 tox-1, TGFb SMAD3 inh, ATXN2 expr inh)
CC(C)(C)OC(=O)NCCc1nnc(SCc2cccc(Cl)c2)o1	TGFb SMAD3 inh 7.9µM | TGFb confirm inactive | HepG2 tox-2 inactive | CCL64 TGFb inh inactive | COP TGFb inh inactive
O=C(/C(=C/c1ccc(Cl)cc1)c1nc2ccccc2[nH]1)c1cccs1	ATXN viability 3.55µM, TGFb SMAD3 inh 5.01µM, ATXN2 expr inh inconclusive | TGFb confirm 3.26µM | HepG2 tox-2 2.59µM | CCL64 TGFb inh 4.11µM | COP TGFb inh inactive
Clc1ccccc1OCc1nnc(-c2ccccc2Br)o1	none
